Results reported in PMC4336329 (PLoS ONE, 2015).
About 14,000 (4.5%) of roughly 310,000 compounds showed an effect of 50% or more. Effects have a minus sign here. Shown is part of a subset that was picked to be rich in strong results.

Target: human ether-à-go-go-related gene (hERG) potassium channel (human, UniProt Q12809)
Assay: primary screen, population patch clamp on CHO cells stably expressing hERG; higher = less effect of the substance
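Further: peak tail current of the secondary pulse compared with the same well before compound.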

human ether-à-go-go-related gene (hERG) potassium channel, sequence (Q12809 whole entry, looked up): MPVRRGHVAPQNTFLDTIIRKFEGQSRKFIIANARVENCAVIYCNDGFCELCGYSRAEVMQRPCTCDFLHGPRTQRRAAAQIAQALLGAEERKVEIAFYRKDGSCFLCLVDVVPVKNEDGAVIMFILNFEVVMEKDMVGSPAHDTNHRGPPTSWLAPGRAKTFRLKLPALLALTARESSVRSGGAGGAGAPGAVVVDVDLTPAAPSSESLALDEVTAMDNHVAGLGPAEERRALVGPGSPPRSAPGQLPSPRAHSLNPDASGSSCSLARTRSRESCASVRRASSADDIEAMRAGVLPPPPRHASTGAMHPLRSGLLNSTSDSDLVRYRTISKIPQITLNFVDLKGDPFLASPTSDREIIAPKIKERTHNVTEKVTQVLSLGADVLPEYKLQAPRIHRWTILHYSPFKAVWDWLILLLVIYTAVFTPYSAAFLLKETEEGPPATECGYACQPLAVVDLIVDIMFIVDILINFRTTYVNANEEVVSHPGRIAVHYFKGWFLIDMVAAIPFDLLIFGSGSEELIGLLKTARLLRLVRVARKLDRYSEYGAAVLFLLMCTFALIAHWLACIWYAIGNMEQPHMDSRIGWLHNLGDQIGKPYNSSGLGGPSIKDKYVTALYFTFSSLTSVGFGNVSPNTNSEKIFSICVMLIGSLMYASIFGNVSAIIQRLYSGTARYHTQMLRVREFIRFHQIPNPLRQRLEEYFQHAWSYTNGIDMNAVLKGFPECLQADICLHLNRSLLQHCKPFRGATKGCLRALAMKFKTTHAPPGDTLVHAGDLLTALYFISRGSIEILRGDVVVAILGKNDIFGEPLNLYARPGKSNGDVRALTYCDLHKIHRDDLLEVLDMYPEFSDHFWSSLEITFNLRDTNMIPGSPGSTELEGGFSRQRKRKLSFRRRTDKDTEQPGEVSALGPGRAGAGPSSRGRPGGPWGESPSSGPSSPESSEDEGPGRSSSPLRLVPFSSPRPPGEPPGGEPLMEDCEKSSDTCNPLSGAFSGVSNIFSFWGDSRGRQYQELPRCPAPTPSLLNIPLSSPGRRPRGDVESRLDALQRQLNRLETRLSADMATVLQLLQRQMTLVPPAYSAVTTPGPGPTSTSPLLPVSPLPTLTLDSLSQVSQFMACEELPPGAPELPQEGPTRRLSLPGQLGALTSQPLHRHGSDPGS

Compound | hERG current change (%, negative = inhibition) at 10uM
O=C(c1ccco1)N1CCN(C(=S)NCc2ccc(F)cc2)CC1 | -53.1%
O=C(c1ccc(Cl)c(S(=O)(=O)N2CCOCC2)c1)N(Cc1nnc(-c2ccccc2Cl)o1)C1CC1 | -58.9%
CCn1c(SCC(=O)C(C)(C)C)nnc1-c1cccnc1 | -0.363%
CSc1ccc(C2Nc3ccccc3-c3cc(C)nn32)cc1 (stereo not shown) | -3.75%
Cc1ccccc1C(=O)Nc1ccnn1C1CCN(CC2CC=CCC2)CC1 (stereo not shown) | -72.6%
CCOc1ccc(C(=O)NCC(=O)NCC(c2cccs2)N2CCOCC2)cc1 (stereo not shown) | 4.69%
Cc1sc2ncnc(SCC(=O)Nc3ccc(CN4CCCC4)cc3)c2c1C | -72.6%
O=C(c1ccco1)N1CCN(Cc2nnc(-c3cccc(Br)c3)o2)CC1 | -62.2%
COc1ccc2c(c1)C=C(CN1CCC(CO)(CCc3ccccc3)CC1)CO2 | -77.1%
Cc1cc(C(=O)NNC(=O)c2ccc(C)s2)c(C)o1 | 3.91%
COc1ccc(C2(O)CN(c3ccccc3)C3=[N+]2CCS3)cc1OC.[Br-] (stereo not shown) | 1.7%
O=C(O)CCCCCCCCc1cn(Cc2ccc(C(=O)c3ccccc3)cc2)nn1 | 19.5%
CC1Cc2nc(SCC(=O)N3CCN(c4ccccc4)CC3)n(CCc3ccccc3)c(=O)c2S1 (stereo not shown) | -47.1%
COc1cc(C(=O)O/N=C(\N)c2ccc([N+](=O)[O-])cc2)cc(OC)c1OC | -45.2%
O=[N+]([O-])c1ccc(-n2ccnc2)cc1 | 7.95%
O=C(O)C(CCCCN1C(=O)C2C3C=CC(C3)C2C1=O)N1C(=O)C2C3C=CC(C3)C2C1=O (stereo not shown) | 2.41%
Cc1cc(C)cc(C(=O)NCC(=O)OCC(=O)c2cc(C)n(CC(F)(F)F)c2C)c1 | 1.83%
CC(=O)Nc1ccc(C2C(=O)c3ccccc3C2=O)cc1 | 21.4%
C[C@@]12C(=O)N(c3ccc(C(F)(F)F)cc3)C(=O)N1[C@@H]1c3ccccc3OC[C@@H]1[C@H]2c1ccccc1 | 20%
COc1cccc(C2c3[nH]c4ccccc4c3CCN2Cc2cnn(C)c2)c1 (stereo not shown) | -69.6%
COc1ccc(-n2nc3c(c2NC(=O)c2ccc(Br)cc2)CS(=O)C3)cc1 (stereo not shown) | -50.8%
Cc1ccc(C(=O)N2CCC(C)CC2)cc1S(=O)(=O)N1CCCCC1 | -10.2%
CCCn1cc(CN2CCC(Cc3cccc(F)c3)(C(=O)OCC)CC2)c(C)n1 | -67.2%
O=C(CN(Cc1ccco1)C(=O)c1ccc(Cl)cc1)Nc1c(Cl)cc(Cl)cc1Cl | 7.76%
c1cnc(SCCOc2cccc3ccccc23)nc1 | -8.05%
COc1ccc(-c2ccoc2)cc1[C@H]1[C@H]2C=CC[C@@H](C)[C@@H]2C(=O)N1Cc1ccccc1 | 1.85%
O=C(Nc1nccs1)c1ccc2c(c1)C(=O)N(Cc1cccnc1)C2=O | -4.17%
C(=N\Nc1nc(-c2ccccn2)nc2ccccc12)/c1ccccc1 | 12.3%

Compound | hERG current change (%, negative = inhibition) at 10uM
CN1CCc2nc(SCc3ccc(Cl)cc3)c(C#N)c(-c3cccs3)c2C1 | -66.2%
CN(C)Cc1ccccc1Cc1ccccc1.O=C(O)/C=C\C(=O)O | -10.1%
COc1ccc(CCN(C)CC(=O)Nc2cc(C)nc3ccccc23)cc1OC.O=C(O)C(=O)O | 5.34%
Cc1ccc(OCCn2ccnc2)c([N+](=O)[O-])c1 | -4.29%
CCc1cc2ccc(OC)cc2nc1SCC(=O)N1CCN(C(=O)c2ccco2)CC1 | -49.1%
COc1ccc(-c2cc(C)no2)cc1S(=O)(=O)N(C)c1cccc(C)c1 | -82.5%
O=c1ccc2ccccc2n1Cc1cccc(F)c1 | 9.61%
C=CCc1cc(OC)ccc1OCC(O)CN1CCN(c2ccc(OC)cc2)CC1.Cl (stereo not shown) | -71.2%
CC1CCc2sc(C(=O)Nc3ccc(N4CCOCC4)cc3)cc2C1 (stereo not shown) | 11.6%
O=S(=O)(c1cc(Cl)ccc1Cl)N1CCN(Cc2ccco2)CC1 | -54.1%
O=C(CSc1nc(O)cc(=O)[nH]1)C1CC1 | 7.82%
CC(C)CC(c1nnnn1Cc1ccco1)N1CCN(C2CCCC2)CC1.Cl (stereo not shown) | -38.1%
c1ccc(C2(c3ccccc3)OCC(Cn3cncn3)O2)cc1 (stereo not shown) | -0.819%
CCCn1c(=O)c2ccccc2n2c(SCc3c(C(=O)OCC)oc4ccccc34)nnc12 | -43.5%
CCn1cc(S(=O)(=O)Nc2cc(C)ccc2F)cn1 | 3.63%
CCn1c(NC(=O)c2ccc(F)cc2)c2ccccc2nc1=O | -11.7%
O=C(CSc1nnc(NC(=O)c2cccc(F)c2)s1)NC1CCCC1 | 13.9%
COC(=O)c1ccc(N2CCN(C)CC2)c(NC(=O)COc2ccccc2)c1 | -43.9%
CC(OC(=O)COc1ccccc1Cc1ccccc1)C(=O)N(C)c1ccccc1 (stereo not shown) | -0.572%
O=C(CCCNC(=O)/C(=C/c1ccc(Br)cc1)NC(=O)c1ccccc1)OCc1ccccc1 | -38.8%
O=C(CSc1ccc(-c2ccco2)nn1)c1ccc(F)cc1 | -25.8%
COc1cc(/C=N\NC(=O)c2ccc(Cn3nc([N+](=O)[O-])c(Cl)c3C)o2)ccc1O | -70.4%
COc1ccccc1CNC(=O)CSc1nc2ccccc2c(=O)n1CCCN1CCOCC1 | -56%
CCOc1ccc(CCNC(=O)CSc2cc(=O)n(C)c3cc(Cl)ccc23)cc1OCC | -3.7%
C#CCn1cnc2c(cnn2-c2ccc(C)c(C)c2)c1=O | 3.21%
Cc1cccc(/C=C2\CS/C(=C\c3cccc(C)c3)C2=O)c1 | 0.505%
COc1ccc(OC)c(S(=O)(=O)NC2CCN(Cc3ccccc3)CC2)c1 | -4.92%
